# Experimental data published in PubChem BioAssay.
# Values without a mark were called inactive. How the calls were made is not given here.
# Molecular target: Pantothenate synthetase (Mycobacterium tuberculosis (strain ATCC 25618 / H37Rv)) (UniProt P9WIL5)
# Assay: Coupled enzyme confirmation of inhibitors against recombinant Mtb PanC (AID 375);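 further: 0% = full reaction with vehicle and 100% = no enzyme background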
# Details: coupled enzyme assay; at 10 µM, active compounds read high
# Pantothenate synthetase (Mycobacterium tuberculosis (strain ATCC 25618 / H37Rv)), sequence (P9WIL5 whole entry, looked up): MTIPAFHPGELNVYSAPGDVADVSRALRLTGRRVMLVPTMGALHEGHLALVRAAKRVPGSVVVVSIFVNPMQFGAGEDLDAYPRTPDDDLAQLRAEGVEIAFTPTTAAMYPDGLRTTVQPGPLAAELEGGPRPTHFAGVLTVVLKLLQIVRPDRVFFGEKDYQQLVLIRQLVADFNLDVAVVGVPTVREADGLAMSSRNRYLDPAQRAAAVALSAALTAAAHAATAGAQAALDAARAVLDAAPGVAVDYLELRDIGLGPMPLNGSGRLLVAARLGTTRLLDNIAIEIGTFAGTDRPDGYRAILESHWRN
row,Structure (SMILES),inhibition [%]
1,COc1ccc(Cc2nn3c(-c4cc(OC)c(OC)c(OC)c4)nnc3s2)cc1,0
2,COc1cc(Nc2cc(C)nc3ncnn23)cc(OC)c1OC,0
3,O=C(NCC(c1cccnc1)N1CCN(c2ccc(F)cc2)CC1)c1ccc(F)cc1 (stereo not drawn),4
4,COCc1cc(=O)[nH]c(Nc2nc3ccccc3o2)n1,0
5,CC1CN(c2nc(-c3ccccc3)nc3ccccc23)CC(C)O1 (stereo not drawn),0
6,Cc1cnn(C(=S)NCc2ccco2)c1,0
7,O=c1[nH]c(SCc2ccccc2Cl)nc2c1CCCC2,0
8,COCCCNC(=O)c1ccc2c(c1)OCO2,1
9,O=C(CSc1nnc(-c2c[nH]c3ccccc23)o1)N(Cc1ccccc1)c1ccc(F)cc1,0
10,CC(C(=O)N1CCc2ccccc21)N1CCc2ccccc2C1 (stereo not drawn),3
11,CCCCc1ccc(NC(=O)C2CCCO2)cc1 (stereo not drawn),0
12,Cn1c(C(=O)OCC(=O)NCC2CCCO2)cc2sccc21 (stereo not drawn),2
13,CCc1nnc(NC(=O)c2cc3ccccc3oc2=O)s1,2
14,Nc1nc2ccccc2n1/N=C/c1ccc(Br)cc1,1
15,COc1ccc(OC)c(C2=NOC(C(=O)Nc3cccnc3)C2)c1 (stereo not drawn),0
16,COc1ccccc1N1CCN(c2cc(=O)n(Cc3ccc(F)cc3)c(=O)[nH]2)CC1,0
17,CCSc1nnc(NC(=O)C(CC)(C(F)(F)F)C(F)(F)F)s1,0
18,CC(=O)N(c1ccc(N(C(C)=O)S(=O)(=O)c2cccs2)cc1)S(=O)(=O)c1cccs1,0
19,Cc1cnc(C(=O)OCC(=O)Nc2ccc(Cl)cc2Cl)cn1,8
20,COc1ccc(C/C(N)=N/n2cnnc2)cc1Cl,0
21,CN(C)c1ccc(NC(=O)c2ccncc2)c2ccccc12,6
22,CC(CCc1ccccc1)NC(=O)CSc1nc(N)cc(N)n1 (stereo not drawn),0
23,CCOC(=O)NC1(NCc2ccccc2)Oc2ccccc2O1,0
